14 compounds from PubChem BioAssay (Tox21) can be followed below.

The target of experiment [1] is Thyrotropin receptor (Homo sapiens) (UniProt P16473). In words: qHTS assay to identify small molecule agonists of the thyroid stimulating hormone receptor (TSHR) signaling pathway (AID 1224843; calls by dose curve; further: nearly all actives have a fitted effect of over 45% in size). A digest of the protocol:
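Steps: seed 800 TSHR-HEK293 cells per well; add test compound and hold 30 min at ambient temperature; dispense cAMP-d2 then anti-cAMP cryptate; incubate 1 h at ambient; measure fluorescence intensity.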

Experiment [2] in a line: qHTS assay to identify small molecule agonists of H2AX (AID 1224845; active means well fitted activation curve with a large enough effect in the signal ratio in the repeat runs, not every such curve was filed as active; the % refers to the signal ratio). In a few lines: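 Wild-type CHO-K1 cells, plated overnight, exposed 3hr at 37C to 15 concentrations (0.76% DMSO final). Lysed, then HTRF anti-pH2AX (S139) cryptate and anti-H2AX-d2 antibodies, 24 hr room temperature; 665/620 nm emission read.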
Experiment [3] in a line: qHTS assay to identify small molecule agonists of H2AX - cell viability counter screen (AID 1224847; calls by dose curve; further: nearly all actives have a fitted effect of over 30% in size; further: potency means the concentration at half of the fitted maximal effect). In a few lines: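 Cytotoxicity counter screen in wild-type CHO-K1 cells: a 3 hr compound treatment at 37C across 15 concentrations, followed by CellTiter-Glo luminescence to gauge viable cells.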
Experiment [4] can be described thus: qHTS assay to identify small molecule antagonists of the estrogen related receptor (ERR) signaling pathway from Tox21 library (AID 1224848). Further: nearly all actives have a fitted effect of over 50% in size. In a few lines: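 Luminescent reporter read-out (ONE-Glo) from NTP's ERR cell line after 18 h treatment at 37 C with DMSO-dissolved Tox21 compounds; cells pre-plated 6 h beforehand at 2,000 per well.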
The nature of experiment [5]: qHTS assay to identify small molecule agonists of the estrogen related receptor (ERR) signaling pathway from Tox21 library (AID 1224849; calls by dose curve; further: nearly all actives have a fitted effect of over 15% in size). The settings on record: ERR reporter cell line, ONE-Glo luciferase, 18 h; at 92.4 µM (top of the series) unless noted. A digest of the protocol:
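Six hours post-seeding at 37 C/5% CO2, ERR cells receive DMSO-solubilised compounds; after 18 h at 37 C, ONE-Glo reagent is applied and luminescence recorded.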

Experiment [6] is described as follows: qHTS RealTime-Glo MT Cell Viability Assay in HepG2 cells - 24 hour (AID 1224867). Further: nearly all actives have a fitted effect of over 50% in size. A digest of the protocol:
(§1)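 qHTS, HepG2, 600 cells/well, RealTime-Glo (NanoLuc + prosubstrate) added with cells; 5 h preincubation; DMSO compound addition; 37 C; luminescence at 0/8/16/24/32/40 h.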

Experiment [7] is described as follows: qHTS RealTime-Glo MT Cell Viability Assay in HEK293 cells - 32 hour (AID 1224868). Further: nearly all actives have a fitted effect of over 50% in size. Further: potency means the concentration at half of the fitted maximal effect. A digest of the protocol:
(§2)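 Assay medium contained NanoLuc luciferase plus cell-permeant prosubstrate, added with HEK293 cells at 600 cells/well. After 5 h at 37 C/5% CO2 compounds were added; plates stayed at 37 C for 40 h with serial luminescence reads.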

Experiment [8] in a line: A CellTox Green Cytotoxicity Assay to monitor cytotoxicity in HEK293 cells - 0 hour (AID 1224869). Further: nearly all actives have a fitted effect of over 50% in size. In a few lines: (§3)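 Seeding of HEK293 cells together with cytotoxicity dye preceded a 5 h incubation at 37 C/5% CO2. Test compounds in DMSO were then added and fluorescence monitored across 40 h.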
The nature of experiment [9]: qHTS RealTime-Glo MT Cell Viability Assay in HepG2 cells - 40 hour (AID 1224870). Further: nearly all actives have a fitted effect of over 50% in size. In a few lines:
(§4)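 HepG2 cells (600/well) mixed with RealTime-Glo MT reagent, settled 5 h at 37 C/5% CO2 before compound addition. Nonlytic NanoLuc luminescence from viable-cell prosubstrate reduction read repeatedly during 40 h treatment at 37 C.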

Experiment [10] is described as follows: A CellTox Green Cytotoxicity Assay to monitor cytotoxicity in HEK293 cells - 40 hour (AID 1224871). Further: nearly all actives have a fitted effect of over 45% in size. Further: potency means the concentration at half of the fitted maximal effect. A digest of the protocol: as §3
Experiment [11] is described as follows: qHTS RealTime-Glo MT Cell Viability Assay in HEK293 cells - 16 hour (AID 1224872). A digest of the protocol: as §2
Experiment [12] is described as follows: qHTS RealTime-Glo MT Cell Viability Assay in HepG2 cells - 8 hour (AID 1224873). Further: nearly all actives have a fitted effect of over 55% in size. A digest of the protocol:
as §4

A short description of experiment [13]: qHTS RealTime-Glo MT Cell Viability Assay in HEK293 cells - 40 hour (AID 1224874). Further: nearly all actives have a fitted effect of over 50% in size. Further: potency means the concentration at half of the fitted maximal effect. The settings on record: RealTime-Glo luminescence; max response: active compounds read low. In a few lines:
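Tox21 screen in HEK293 using RealTime-Glo MT chemistry, with cells and reagent co-dispensed. Luminescence proportional to viable cell number was captured at intervals during 40 h compound exposure at 37 C.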

A short description of experiment [14]: A CellTox Green Cytotoxicity Assay to monitor cytotoxicity in HEK293 cells - 24 hour (AID 1224875). Further: nearly all actives have a fitted effect of over 45% in size. A digest of the protocol:
as §3

Experiment [15] in a line: A CellTox Green Cytotoxicity Assay to monitor cytotoxicity in HepG2 cells - 16 hour (AID 1224876). Further: nearly all actives have a fitted effect of over 45% in size. In a few lines: (§5)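 Nonlytic assay: viable cells exclude the dye, so fluorescence scales with cell death. HepG2 at 600 cells/well, compounds added after 5 h, signal read across 40 h.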
Experiment [16] is described as follows: qHTS RealTime-Glo MT Cell Viability Assay in HepG2 cells - 32 hour (AID 1224877). Further: nearly all actives have a fitted effect of over 55% in size. A digest of the protocol:
as §1

Experiment [17] in a line: A CellTox Green Cytotoxicity Assay to monitor cytotoxicity in HepG2 cells - 24 hour (AID 1224878). Further: nearly all actives have a fitted effect of over 45% in size. A digest of the protocol: as §5
A short description of experiment [18]: A CellTox Green Cytotoxicity Assay to monitor cytotoxicity in HepG2 cells - 40 hour (AID 1224879). Further: nearly all actives have a fitted effect of over 40% in size. A digest of the protocol: as §5
The nature of experiment [19]: qHTS assay to identify small molecule agonists of the hypoxia (HIF-1) signaling pathway (AID 1224846; active means well fitted activation curve with a large enough effect in the signal ratio in the repeat runs, not every such curve was filed as active; the % refers to the signal ratio). In a few lines:
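Hypoxia-pathway activation was scored as increased beta-lactamase from an HRE-controlled reporter in ME-180 cells; plated at 2,000 cells per well with 0.5% dialyzed FBS, they were exposed 17 hrs to compounds and then given CCF4-AM.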

Experiment [20] is described as follows: qHTS assay to identify small molecule agonists of the hypoxia (HIF-1) signaling pathway - cell viability counter screen (AID 1224844; calls by dose curve; further: nearly all actives have a fitted effect of over 50% in size). A digest of the protocol: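 Multiplexed with the HRE beta-lactamase assay, this viability read used CellTiter-Glo luminescence (30 min, RT) on HRE-bla ME-180 cells treated 17 hrs with compounds in 0.5% dialyzed FBS medium.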

A number with no mark means an inactive call. Results filed as inconclusive are left out. The source made the active and inactive calls. Unless noted, the call rests on the fitted dose curve; in most records, active means well fitted curve in the direction sought with a large enough effect in the repeat runs; inconclusive means weak or mixed curves; inactive means no such curve, though single readings can be large; an effect the other way counts as inactive or inconclusive.
On the % scale 0 is the no-effect control and ±100 the full control effect.

Chain of Thyrotropin receptor (Homo sapiens) (P16473 whole entry, looked up): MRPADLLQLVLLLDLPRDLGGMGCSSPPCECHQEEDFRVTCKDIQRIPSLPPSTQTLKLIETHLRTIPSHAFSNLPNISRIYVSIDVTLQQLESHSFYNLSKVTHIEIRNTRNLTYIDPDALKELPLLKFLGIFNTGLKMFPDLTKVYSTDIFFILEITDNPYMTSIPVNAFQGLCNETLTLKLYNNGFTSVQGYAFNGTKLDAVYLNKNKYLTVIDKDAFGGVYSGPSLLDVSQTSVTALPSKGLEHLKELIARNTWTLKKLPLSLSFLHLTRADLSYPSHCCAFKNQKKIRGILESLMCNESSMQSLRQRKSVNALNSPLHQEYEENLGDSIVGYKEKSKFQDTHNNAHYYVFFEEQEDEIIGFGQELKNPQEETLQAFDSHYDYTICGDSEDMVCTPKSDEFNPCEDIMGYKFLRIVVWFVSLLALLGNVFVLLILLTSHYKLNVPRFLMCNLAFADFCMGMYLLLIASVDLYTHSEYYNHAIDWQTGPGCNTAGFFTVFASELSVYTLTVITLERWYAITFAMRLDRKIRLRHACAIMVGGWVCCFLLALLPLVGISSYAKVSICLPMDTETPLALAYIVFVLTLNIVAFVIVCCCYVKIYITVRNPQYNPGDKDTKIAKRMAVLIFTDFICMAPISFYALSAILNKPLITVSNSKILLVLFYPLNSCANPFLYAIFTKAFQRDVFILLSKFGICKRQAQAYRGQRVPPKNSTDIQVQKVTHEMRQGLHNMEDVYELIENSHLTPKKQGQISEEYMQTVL

Take `O=C(NCC(O)CO)c1c(I)c(C(=O)NCC(O)CO)c(I)c(N(CCO)C(=O)CO)c1I` (stereo not given): the Potency entry in [1], in experiment [3], in experiment [4], in experiment [7], in experiment [10] and in [11] was “inactive” throughout. The Potency entry in [18] was “inactive”. Besides, the call in [2], in experiment [6], in experiment [8], in [9], in [12] and in experiment [14] was inactive. The outcome in experiment [15], in experiment [16] and in experiment [17] was inactive. Besides, in [5], the activity change, positive = activation is 5.02% [at 42.5 µM]. Moreover, the max response in experiment [13] was 8.98%.

In the case of `O=C1c2ccccc2C(=O)c2cc(S(=O)(=O)O)ccc21`, the Potency entry in experiment [1], in [3], in experiment [10] and in experiment [18] was “inactive” in each case. For the same compound, the call in [2], in experiment [19], in experiment [8], in [12], in experiment [14] and in experiment [15] was inactive. Further, in experiment [16], the compound was classed as inactive.

Turning to `CCCCCCOc1ccccc1C(N)=O`, the Potency result in [1] and in experiment [3] was “inactive” each time. Also, the call in experiment [2], in experiment [19], in experiment [6], in experiment [8], in experiment [9] and in experiment [12] was inactive. Further, the result in [14], in [15] and in experiment [16] was inactive. The Potency in [7] is 16.9 µM (active); in experiment [13] it was 10.7 µM (active).

In the case of `NS(=O)(=O)c1ccc(NC(=O)CCC(=O)O)cc1`, the Potency result in [1], in experiment [3], in experiment [7], in experiment [10], in experiment [11] and in experiment [18] was “inactive” in each case. In addition, the compound was classed as inactive in experiment [2], in [19], in [6], in experiment [8], in experiment [9] and in [12]. Further, the call in [14], in [15], in experiment [16] and in experiment [17] was inactive. Moreover, in experiment [13], the max response is 3.03%.

As to `CCCCNc1ccc(C(=O)OCCN(C)C)cc1`, the Potency result in [1], in [3], in [7], in experiment [10], in experiment [11] and in [18] was “inactive” each time. Also, the compound was classed as inactive in experiment [2], in experiment [8], in experiment [9], in experiment [12], in [14] and in experiment [15]. In addition, the result in [16] and in experiment [17] was inactive. For the same compound, the max response in [13] is -3.43%.

Consider `COc1ccc2c(c1)C(=O)N(CCc1ccc(S(=O)(=O)NC(=O)NC3CCCCC3)cc1)C(=O)C2(C)C`, for which the Potency result in [1], in experiment [3], in experiment [7], in experiment [10], in experiment [11] and in [18] was “inactive” throughout. In addition, the outcome in experiment [2], in experiment [19], in [6], in experiment [8], in experiment [12] and in experiment [14] was inactive. The compound was called inactive in experiment [15], in experiment [16] and in experiment [17]. Besides, in [13], the max response is -9.27%.

Take `CCCCCCCCCCl`: the Potency entry in [1], in experiment [3], in [4], in experiment [7], in [10] and in experiment [11] was “inactive” throughout. Besides, in experiment [18], the Potency entry was “inactive”. Besides, the compound was classed as inactive in experiment [2], in experiment [19], in experiment [6], in experiment [8], in [9] and in [12]. Besides, the compound was called inactive in experiment [14], in experiment [15] and in [17]. Besides, the activity change, positive = activation in experiment [5] is 2.84%. In addition, in [13], the max response is -0.474%.

Regarding `COc1cc2c(cc1OC)C(=O)CC2`, the Potency entry in experiment [1], in experiment [3], in experiment [7], in [10], in experiment [11] and in [18] was “inactive” throughout. The compound was called inactive in experiment [2], in experiment [19], in experiment [6], in experiment [8], in [9] and in [12]. In addition, the outcome in experiment [14], in experiment [15], in experiment [16] and in experiment [17] was inactive. The max response in experiment [13] is -24.5%.

For `Oc1ccccc1-c1nnco1`, the Potency result in [1], in experiment [3], in experiment [7], in [10], in experiment [11] and in experiment [18] was “inactive” each time. Further, the compound was called inactive in experiment [2], in experiment [19], in experiment [6], in experiment [8], in experiment [9] and in experiment [12]. The outcome in [14], in experiment [15], in [16] and in [17] was inactive. Moreover, in experiment [13], the max response is 2.75%.

`CCCC/C=C/C=C\C=O`: the Potency entry in experiment [1], in experiment [7], in experiment [10], in experiment [11] and in experiment [18] was “inactive” each time. Further, the outcome in experiment [19], in experiment [6], in [8], in [9], in experiment [12] and in [14] was inactive. Further, the compound was called inactive in [15], in experiment [16] and in [17]. In experiment [3], the Potency is 1.6 µM (active). In experiment [13], the max response is 0.84%.

For `C[C@@H](Oc1ccc(CNC(=O)c2cccnc2Oc2ccc3c(c2)OCO3)c(F)c1)C(=O)O`, the result in experiment [20], in [2], in experiment [19], in [6], in experiment [8] and in experiment [9] was inactive. For the same compound, the outcome in [12], in experiment [14], in experiment [15], in [16] and in [17] was inactive. Besides, the Potency result in [3], in [4], in [7], in [10], in experiment [11] and in experiment [18] was “inactive” throughout. In experiment [5], the activity change, positive = activation was 4.43%. Further, the max response in experiment [13] is 9.55%.

For the compound `Cc1cccc2nccnc12`, the Potency entry in [1], in experiment [7], in experiment [11] and in experiment [18] was “inactive” in each case. Further, the result in experiment [2], in experiment [19], in [6], in experiment [8], in experiment [9] and in experiment [12] was inactive. The compound was classed as inactive in [15], in experiment [16] and in [17]. For the same compound, in [10], the Potency was 24.5 µM (active). The max response in experiment [13] was 6.74%.

With `CCc1ccc(C=O)cc1`, the Potency result in [1], in experiment [3], in experiment [4], in [7], in experiment [10] and in experiment [11] was “inactive” each time. In addition, in [18], the Potency entry is “inactive”. Further, the compound was called inactive in experiment [2], in experiment [19], in experiment [6], in experiment [8], in experiment [9] and in experiment [12]. In addition, the call in experiment [14], in [15] and in experiment [17] was inactive. For the same compound, the activity change, positive = activation in experiment [5] is 5.25%. Besides, the max response in [13] was -4.49%.

Consider `CCC(C)NC(N)=O` (stereo not given), for which the Potency result in experiment [1], in experiment [7], in [10], in [11] and in experiment [18] was “inactive” each time. The outcome in experiment [2], in experiment [19], in experiment [8], in [9], in [12] and in experiment [14] was inactive. The result in experiment [15], in experiment [16] and in experiment [17] was inactive. For the same compound, the max response in [13] is 0.218%.
